# Reference: PubChem BioAssay
# The source made the active and inactive calls. Unless noted, the rule behind the calls is not given here.
# Key:
# [1] = test system: Wnt5a (protein binding on small-molecule microarray); assay: Wnt5a binders on small-molecule microarray, primary screen, biophysical, 635/667 nm fluorescence (AID 1142); conditions: 635 nm fluorescence, higher = more signal;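 note: fluorescence read at 667 nm with signal to noise per printed feature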
# [2] = cell viability in Huh7 cells, primary screen, cytotoxicity control for HCV replication inhibitor project, CellTiter-Glo luminescence, basal, 48 h (AID 1143); conditions: Huh7 HCV replicon, higher = more signal, called active from +8 up or from −8 down;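 note: Huh7 hepatoma cells carrying a hepatitis C replication reporter with no stimulus; test concentration not given here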
# [3] = P. aeruginosa biofilm formation inhibitors, primary screen, PAO1 strain, BacTiter-Glo luminescence, LB-PBS (AID 1144); conditions: 12 h, higher = more signal
# [4] = CREB reporter modulators without forskolin, primary screen, cell-based, PC12, CRE-LacZ reporter, unstimulated (AID 1145); conditions: no forskolin, luminescence, 4.5 h, higher = more signal, called active from +8 up or from −8 down
# [5] = CREB reporter modulators under forskolin, primary screen, cell-based, PC12, CRE-LacZ reporter, forskolin-stimulated (AID 1146); conditions: luminescence, 4.5 h, higher = more signal, called active from +8 up or from −8 down;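 note: PC12 cells with 6xCRE LacZ reporter stimulated by forskolin 10 µM; beta-galactosidase reporter signal reflecting CREB driven transcription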
# [6] = biological target: Streptavidin (Streptomyces avidinii) (UniProt P22629); assay: streptavidin binders on small-molecule microarray, primary screen, artefact control for SMM compound annotation, biophysical, 635/667 nm fluorescence (AID 1147); conditions: streptavidin binding, higher = more signal;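 note: signal reflects streptavidin binding to arrayed compounds as a control protein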
# Sequence of Streptavidin (Streptomyces avidinii) (P22629 whole entry, looked up): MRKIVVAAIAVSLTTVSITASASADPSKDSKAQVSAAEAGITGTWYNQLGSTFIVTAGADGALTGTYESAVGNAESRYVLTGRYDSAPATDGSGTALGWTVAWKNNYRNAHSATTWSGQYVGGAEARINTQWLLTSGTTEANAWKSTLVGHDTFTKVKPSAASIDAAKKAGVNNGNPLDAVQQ
# [7] = small-molecule binders of probe aInhba, primary screen, biochemical, small-molecule microarray, 635/667 nm fluorescence (AID 1148); conditions: higher = more signal;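 note: score merges 667nm spot fluorescence with signal-to-noise for antibody binding to printed compounds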
# Torsin-1A (Homo sapiens) [8] = biological target: Torsin-1A (Homo sapiens) (UniProt O14656); assay: torsin A binders from cell lysate, primary screen, small-molecule microarray, wild-type, 635/667 nm (AID 1149); conditions: COS7 hTOR1A-WT lysate, 635 nm fluorescence, higher = more signal
# Sequence of Torsin-1A (Homo sapiens) (O14656 whole entry, looked up): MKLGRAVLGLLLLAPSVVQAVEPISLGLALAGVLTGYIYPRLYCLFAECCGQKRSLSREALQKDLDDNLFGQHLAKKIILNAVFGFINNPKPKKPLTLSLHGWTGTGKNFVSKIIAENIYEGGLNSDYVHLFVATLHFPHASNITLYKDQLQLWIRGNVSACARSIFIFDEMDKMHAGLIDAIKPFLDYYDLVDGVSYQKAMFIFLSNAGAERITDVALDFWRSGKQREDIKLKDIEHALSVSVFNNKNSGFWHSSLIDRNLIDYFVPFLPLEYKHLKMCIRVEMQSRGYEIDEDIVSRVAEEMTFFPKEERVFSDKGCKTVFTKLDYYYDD
# Torsin-1A (Homo sapiens) [9] = biological target: Torsin-1A (Homo sapiens) (UniProt O14656); assay: small-molecule binders of mutant TOR1A in lysate, primary screen, cell lysate, small-molecule microarray, COS7 lysate, 635/667 nm fluorescence (AID 1150); conditions: COS7 hTOR1A mutant lysate, 635 nm fluorescence, higher = more signal;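 note: score pools 667 nm emission and signal to noise measuring lysate protein binding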
# [10] = test system: Sonic hedgehog protein (Shh); assay: small-molecule binders of Shh protein, primary screen, biochemical, small-molecule microarray, 635/667 nm fluorescence (AID 1151); conditions: small-molecule microarray binding, 635 nm fluorescence; higher = more signal;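 note: Shh protein binding to compounds spotted on small-molecule microarray slides; score combines spot fluorescence intensity with signal-to-noise across triplicate slides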
# [11] = E. coli DRC41 culture turbidity changes, primary screen, E. coli filamentation inducer project, strain DRC41, OD650, 48 h (AID 1152);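 note: E. coli MC1000 strain DRC41 lacking acrAB efflux pump and sulA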; conditions: E. coli DRC41 (acrAB sulA), higher = more signal, called active from +8 up or from −8 down
# [12] = small-molecule binders of probe aLefty1, primary screen, biochemical, small-molecule microarray, 635/667 nm fluorescence (AID 1153); conditions: higher = more signal;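 note: score merges spot fluorescence with signal-to-noise ratio from the scanned slide images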
# [13] = PSAC antagonists in infected red cells, primary screen, cell-based, P. falciparum Indochina, OD700, 1 h (AID 1154); conditions: P. falciparum Indochina infected RBC osmotic lysis, higher = more signal, called active from +8 up or from −8 down
# [14] = PSAC antagonists in infected red cells, primary screen, cell-based, P. falciparum Indochina, OD700, 2 h (AID 1155);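 note: lysis reports solute entry through the parasite surface anion channel PSAC; channel blockers reduce lysis of infected cells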; conditions: P. falciparum Indochina infected erythrocytes, osmotic lysis OD700; higher = more signal, called active from +8 up or from −8 down
# [15] = osmotic lysis modulators in infected erythrocytes, primary screen, PSAC antagonist project, cell-based, P. falciparum Indochina, OD700, 3 h (AID 1156); conditions: higher = more signal, called active from +8 up or from −8 down
# [16] = PSAC antagonists in infected red cells, primary screen, cell-based, P. falciparum Indochina, OD700, 18 h (AID 1157); conditions: P. falciparum Indochina infected erythrocytes, osmotic lysis OD700, 18 h; higher = more signal, called active from +8 up or from −8 down
# [17] = modulators of S6 phosphorylation in cells, primary screen, cell-based, A549, cytoblot, luminescence, serum-stimulated (AID 1158); conditions: A549 phospho-S6 cytoblot, 5 h, higher = more signal;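 note: serum-stimulated A549 lung adenocarcinoma cells; signal is phosphorylated S6 detected by cytoblot immunostaining with HRP secondary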
# [18] = biological target: NADPH oxidase 2 (Homo sapiens) (UniProt P04839); assay: NOX2-dependent H2O2 signal modulators, primary screen, NOX inhibitor project, cell-based, HEK293-NOX2, PMA-stimulated, Amplex Red fluorescence (AID 1159); conditions: 45 min, higher = more signal, called active from +8 up or from −8 down; note: test concentration not given here
# Sequence of NADPH oxidase 2 (Homo sapiens) (P04839 whole entry, looked up): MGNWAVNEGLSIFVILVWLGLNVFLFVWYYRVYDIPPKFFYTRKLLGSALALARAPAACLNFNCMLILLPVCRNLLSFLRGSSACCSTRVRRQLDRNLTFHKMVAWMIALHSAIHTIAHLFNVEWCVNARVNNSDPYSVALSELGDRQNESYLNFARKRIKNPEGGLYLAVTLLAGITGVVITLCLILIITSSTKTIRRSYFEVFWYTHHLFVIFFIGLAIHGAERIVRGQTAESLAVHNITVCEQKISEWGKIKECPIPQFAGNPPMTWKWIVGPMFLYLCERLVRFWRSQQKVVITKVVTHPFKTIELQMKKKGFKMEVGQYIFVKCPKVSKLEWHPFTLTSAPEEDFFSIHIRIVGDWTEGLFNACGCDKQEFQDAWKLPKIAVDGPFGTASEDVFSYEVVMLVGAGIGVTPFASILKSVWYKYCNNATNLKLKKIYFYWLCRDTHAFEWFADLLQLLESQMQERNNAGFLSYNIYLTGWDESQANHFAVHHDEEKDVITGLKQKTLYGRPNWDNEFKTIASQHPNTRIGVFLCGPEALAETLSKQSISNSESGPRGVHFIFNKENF
# [19] = biological target: NADPH oxidase 4 (Homo sapiens) (UniProt Q9NPH5); assay: NOX4-dependent H2O2 signal modulators, primary screen, NOX inhibitor project, cell-based, HEK293-NOX4, tetracycline-induced, Amplex Red fluorescence (AID 1160); conditions: 45 min, higher = more signal, called active from +8 up or from −8 down
# Sequence of NADPH oxidase 4 (Homo sapiens) (Q9NPH5 whole entry, looked up): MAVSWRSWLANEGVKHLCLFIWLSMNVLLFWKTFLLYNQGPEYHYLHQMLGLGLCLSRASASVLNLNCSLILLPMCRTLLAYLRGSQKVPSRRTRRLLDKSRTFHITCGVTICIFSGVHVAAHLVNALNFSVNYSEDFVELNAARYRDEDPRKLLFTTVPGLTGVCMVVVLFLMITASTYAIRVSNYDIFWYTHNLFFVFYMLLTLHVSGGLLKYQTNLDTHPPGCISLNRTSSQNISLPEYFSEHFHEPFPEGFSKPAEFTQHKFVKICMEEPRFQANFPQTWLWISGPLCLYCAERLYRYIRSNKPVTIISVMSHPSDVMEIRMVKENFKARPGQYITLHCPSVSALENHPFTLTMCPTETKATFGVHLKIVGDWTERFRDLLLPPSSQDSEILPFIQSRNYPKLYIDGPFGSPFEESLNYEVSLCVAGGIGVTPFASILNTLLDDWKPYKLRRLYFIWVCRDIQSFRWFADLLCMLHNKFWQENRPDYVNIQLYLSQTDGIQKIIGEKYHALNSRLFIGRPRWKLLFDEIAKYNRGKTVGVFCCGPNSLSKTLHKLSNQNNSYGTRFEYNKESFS
# [20] = biological target: NADPH oxidase 5 (Homo sapiens) (UniProt Q96PH1); assay: NOX5-dependent H2O2 signal modulators, primary screen, NOX inhibitor project, cell-based, HEK293-NOX5, Amplex Red fluorescence (AID 1161); conditions: HEK293-NOX5, ionomycin, 45 min, higher = more signal
# Sequence of NADPH oxidase 5 (Homo sapiens) (Q96PH1 whole entry, looked up): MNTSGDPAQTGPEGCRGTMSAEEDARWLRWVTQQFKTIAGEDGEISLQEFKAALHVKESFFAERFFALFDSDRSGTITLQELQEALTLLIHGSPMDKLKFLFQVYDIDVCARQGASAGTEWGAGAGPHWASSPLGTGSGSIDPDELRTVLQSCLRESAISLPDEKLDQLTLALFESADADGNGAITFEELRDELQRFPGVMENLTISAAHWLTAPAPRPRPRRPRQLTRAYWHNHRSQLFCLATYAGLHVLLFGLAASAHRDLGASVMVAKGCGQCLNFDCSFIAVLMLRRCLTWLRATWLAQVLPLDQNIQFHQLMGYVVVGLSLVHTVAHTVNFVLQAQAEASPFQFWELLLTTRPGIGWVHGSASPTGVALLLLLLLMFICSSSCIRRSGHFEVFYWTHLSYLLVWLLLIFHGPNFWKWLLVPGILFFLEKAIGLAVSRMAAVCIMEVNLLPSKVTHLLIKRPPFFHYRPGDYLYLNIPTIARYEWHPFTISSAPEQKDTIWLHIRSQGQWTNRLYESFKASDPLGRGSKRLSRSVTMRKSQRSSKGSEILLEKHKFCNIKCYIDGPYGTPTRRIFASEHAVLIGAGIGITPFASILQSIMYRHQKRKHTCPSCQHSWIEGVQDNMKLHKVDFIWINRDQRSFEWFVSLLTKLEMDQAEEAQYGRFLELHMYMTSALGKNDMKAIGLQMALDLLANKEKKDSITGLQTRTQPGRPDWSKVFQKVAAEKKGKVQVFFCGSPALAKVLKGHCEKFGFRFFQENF
Structure (SMILES),composite z-score [1],z-score [2],z-score [3],z-score [4],z-score [5],composite z-score [6],composite z-score [7],composite z-score (Torsin-1A (Homo sapiens) [8]),composite z-score (Torsin-1A (Homo sapiens) [9]),composite z-score [10],z-score [11],composite z-score [12],z-score [13],z-score [14],z-score [15],z-score [16],z-score [17],z-score [18],z-score [19],z-score [20]
O=C1c2ccccc2[C@](Cc2ccccc2I)(C(=O)NC2CC2)[C@H](c2ccc(CO)cc2)N1C1CCCCC1,0.557,-3.43 (inactive),0.214 (inactive),0.531 (inactive),0.424 (inactive),1.05,0.306,0.414,0.68,1.06,0.0304 (inactive),0.166,22.5 (active),5.2 (inactive),3.82 (inactive),1.36 (inactive),-0.471,0.478 (inactive),1.06 (inactive),2.45
OC([C@@H]1CC(c2ccccc2)=NO1)[C@H]1CC(c2ccccc2)=NO1 (stereo not given in full),0.0286,-0.263 (inactive),-0.00202 (inactive),2.31 (inactive),-0.487 (inactive),0.133,0.027,0.0801,-0.174,0.394,2.12 (inactive),0.139,24.6 (active),9.43 (active),0.291 (inactive),1.07 (inactive),0.383,-0.51 (inactive),-0.0169 (inactive),0.357
N#Cc1ccc(NN2C(C(O)c3c(F)cccc3Cl)C=CC3C(=O)N(c4ccccc4)C(=O)C32)cc1 (stereo not given),0.607,0.17 (inactive),-1.11 (inactive),0.622 (inactive),0.201 (inactive),1.35,0.419,0.513,1.35,0.585,-0.857 (inactive),0.192,22 (active),5.46 (inactive),1.21 (inactive),1.51 (inactive),-1.17,-1.1 (inactive),-3.86 (inactive),-2.98
CC(C)C[C@@H]1NC(=O)[C@H]2C[C@@H](C(=O)NCCCCCCN)[C@@H](c3ccc(O)cc3)N2C1=O,0.0135,-0.875 (inactive),0.469 (inactive),0.553 (inactive),1.08 (inactive),0.569,0.243,1.07,0.339,0.553,-0.63 (inactive),0.51,1.9 (inactive),0.0643 (inactive),-0.265 (inactive),0.3 (inactive),-0.648,1.21 (inactive),1.05 (inactive),0.315
CN(C)CCCNC(=O)[C@@]1(c2ccc([N+](=O)[O-])cc2)CC(=O)N(C2CCCCC2)[C@@H]1c1ccc(CO)cc1,-0.217,-0.406 (inactive),0.382 (inactive),0.234 (inactive),-0.342 (inactive),0.494,0.0342,-0.485,-0.161,0.371,0.0097 (inactive),0.0793,1.31 (inactive),0.346 (inactive),2.09 (inactive),-0.0633 (inactive),-0.0223,1.84 (inactive),1.31 (inactive),0.787
COc1ccc(CCNC(=O)[C@@]2(Sc3ccc(C)cc3)CC(=O)N(C3CCCCC3)[C@@H]2c2ccc(CO)cc2I)cc1,0.843,-2.23 (inactive),-0.382 (inactive),-0.168 (inactive),1.19 (inactive),0.422,0.0391,0.333,0.789,0.855,-0.0948 (inactive),0.0889,2.91 (inactive),0.547 (inactive),-0.325 (inactive),0.252 (inactive),-0.012,0.573 (inactive),0.672 (inactive),2.1
COc1cc2c(cc1OC)CN(C(=O)[C@H]1[C@@H]3C(=O)O[C@@H](c4ccccc4)[C@@H](c4ccccc4)N3[C@@H](c3ccc(O)cc3)[C@]13C(=O)Nc1ccc(C#CCNC(N)=O)cc13)CC2,0.438,-0.431 (inactive),-1.68 (inactive),-1.01 (inactive),-0.638 (inactive),-0.283,0.0357,0.437,0.0805,0.74,0.595 (inactive),0.075,0.342 (inactive),0.137 (inactive),-0.518 (inactive),0.335 (inactive),0.152,0.47 (inactive),0.732 (inactive),0.56
C=CCN1C(=O)[C@@]2(O[C@@H](CCO)[C@H]([Si](C)(C)c3ccc(OC)cc3)[C@H]2C)c2cc(NC(=O)c3ccc(OC)cc3)ccc21,0.157,-6.5 (inactive),-0.39 (inactive),10.6 (active),-1.6 (inactive),0.15,-0.0221,0.214,0.373,1.64,-0.0564 (inactive),-0.147,23.3 (active),6.69 (inactive),0.978 (inactive),1.75 (inactive),0.26,-3.81 (inactive),-0.905 (inactive),-0.695
